# Experimental data published in PubChem BioAssay AID1159580 (chemical genetic matrix, 2015).
# The campaign covered roughly 5,500 compounds. About 2,000 (36%) were called active. Inconclusive results (about 18%) are left out. The list shows a part of the results. Unmarked numbers belong to inactive results. No stated cut-off is given here; in the data, active means normalized growth mostly below about 0.91 (no sharp cut-off); inconclusive means no clear call, values can overlap the other calls; inactive means mostly above about 0.92.
# Test: chemical genetic growth profiling, strain panel (AID 1159580);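 further: tested at 20 µM; growth read once vehicle control cultures reached saturation at 30 °C; 1 = growth at the plate median or of vehicle wells; lower values mean less growth of the strain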
# Settings: S. cerevisiae deletion strains, growth OD
# [1] = locus YHR030C, strain SLT2, hits give low values
smiles,measurement,setting,value
COc1ccc(C(C)=O)c(OC)c1,normalized growth,[1],0.954
same,normalized growth,"locus YHR079C, strain IRE1, hits give low values",0.952
same,normalized growth,"locus YJL095W, strain BCK1, hits give low values",0.965
same,normalized growth,"locus YJR066W, strain TOR1, hits give low values",0.953
same,normalized growth,"locus YLR113W, strain HOG1, hits give low values",0.948
same,normalized growth,"locus YNL183C, strain NPR1, hits give low values",0.895
same,normalized growth,"locus YOR231W, strain MKK1, hits give low values",0.934
same,normalized growth,"locus YPL256C, strain CLN2, hits give low values",0.909
COc1ccc(OC)c(C(=O)c2cc(OC)c(OC)c(OC)c2)c1,normalized growth,"locus YAL013W, strain DEP1, hits give low values",0.999
same,normalized growth,"locus YBR229C, strain ROT2, hits give low values",1.02
same,normalized growth,"locus YDL101C, strain DUN1, hits give low values",1
same,normalized growth,"locus YDR150W, strain NUM1, hits give low values",1.01
same,normalized growth,"locus YEL061C, strain CIN8, hits give low values",1.05
same,normalized growth,"locus YGR078C, strain PAC10, hits give low values",1
same,normalized growth,[1],0.93
same,normalized growth,"locus YHR087W, strain rtc3, hits give low values",1.06
same,normalized growth,"locus YJL187C, strain SWE1, hits give low values",1.01
same,normalized growth,"locus YJR043C, strain POL32, hits give low values",1.02
same,normalized growth,"locus YJR075W, strain HOC1, hits give low values",1.03
same,normalized growth,"locus YKL190W, strain CNB1, hits give low values",1.03
same,normalized growth,"locus YLR039C, strain RIC1, hits give low values",0.753 (active)
same,normalized growth,"locus YLR058C, strain SHM2 (second series), hits give low values",1.01
same,normalized growth,"locus YLR085C, strain ARP6, hits give low values",0.999
same,normalized growth,"locus YLR262C, strain YPT6, hits give low values",0.69 (active)
same,normalized growth,"locus YML094W, strain GIM5, hits give low values",0.982
same,normalized growth,"locus YMR219W, strain ESC1, hits give low values",1.01
same,normalized growth,"locus YMR263W, strain SAP30, hits give low values",1.01
same,normalized growth,"locus YNL153C, strain GIM3, hits give low values",1.01
same,normalized growth,"locus YNL298W, strain CLA4 (second series), hits give low values",1.01
same,normalized growth,"locus YNL322C, strain KRE1, hits give low values",0.995
same,normalized growth,"locus YNR030W, strain Alg12, hits give low values",1.01
same,normalized growth,"locus YOL006C, strain TOP1, hits give low values",0.973
same,normalized growth,"locus YPL055C, strain LGE1, hits give low values",1.01
same,normalized growth,"locus YPL241C, strain CIN2, hits give low values",0.986
same,normalized growth,"locus YPR135W, strain CTF4, hits give low values",1.06
